The results in this text go back to PubChem BioAssay (Tox21).

Results filed as inconclusive are left out. The source made the active and inactive calls. The call rests on the fitted dose curve; in most records, active means well fitted activation curve with a large enough effect in the repeat runs; inconclusive means weak or mixed curves; inactive means flat fitted curve, though single readings scatter.
On the % scale 0 is the no-effect control and ±100 the full control effect; potency means the concentration at half of the fitted maximal effect.

A short description of this assay: A CellTox Green Cytotoxicity Assay to monitor cytotoxicity in HEK293 cells - 8 hour (AID 1224884). Further: nearly all actives have a fitted effect of over 35% in size. As to conditions: CellTox Green fluorescence; series mostly up to 76.8 µM; cytotoxicity increase: at the top concentration. The source says: National Center for Advancing Translational Sciences [NCATS]
NIH Chemical Genomics Center [NCGC]
U.S. Environmental Protection Agency [EPA]
National Institutes of Environmental Health Sciences [NIEHS]
National Toxicology Program [NTP]
Cell-based models are critical for drug discovery. Determining the natural cytotoxic effects resulting from test compounds is an essential research activity. A CellTox Green Cytotoxicity Assay to monitor cytotoxicity in real time of continues cell culture during 40 hours of the compound treatment was used to screen Tox21 10K library compounds in Hek293 cells. CellTox Green Cytotoxicity Assay is a nonlytic, homogeneous, biofluorescent method to measure cytotoxicity in cell culture after experimental manipulation. The assay system uses a proprietary asymmetric cyanine dye that is excluded from viable cells but preferentially stains the dead cell's DNA. […] Viable cells produce no appreciable increases in fluorescence. Therefore, the fluorescence signal produced by the binding interaction with dead cell DNA is proportional to cytotoxicity.
The mixture of Hek293 cell suspension and reagents were dispensed at 600cells/6 ul/well in 1536-well tissue culture treated black solid bottom plates using a Multidrop dispenser. After the assay plates were incubated at a 37 C/5% CO2 incubator for 5 hours, 23 nL of compounds dissolved in DMSO, positive and negative controls was transferred to the assay plate by a pintool work station. The plates were incubated at 37 C for 40 hours. The fluorescence intensity were measured at 0h, 8h, 16h, 24h, 32h and 40h time points using ViewLux plate reader during compound treatment.
Take `NCCNCCO`: the “cytotoxicity increase” value was -6.72% (inactive). On the same count and under the same terms, for `CN1CCCN=C1COC(=O)C(O)(c1ccccc1)C1CCCCC1` (stereo not given) the value was 3.39% [at 35.3 µM] (inactive); for `N#CCc1ccc(Cl)cc1Cl`, 14.1% (inactive). Same read-out and setting: for `Cc1ccco1` the value was 2.06% (inactive); for `CN(C)CCC=C1c2ccccc2C=Cc2ccccc21`, -1.62% [at 35.3 µM] (inactive). Regarding `Cc1cc(=O)c2c(O)c3c(O)cc(=O)c4c3c3c(cc(O)c1c23)C(C)(C)C=4O`, the Potency is 7.37 µM (active). Turning to `Oc1cccc(O)c1O`, the “cytotoxicity increase” value is -8.62% (inactive). Turning to `CN1C(=O)c2ccccc2C1=O`, the “cytotoxicity increase” value is 10.4% (inactive). Regarding `CC(CO)CO`, the “cytotoxicity increase” value is -9.04% (inactive). Still for that read-out and setting: for `CC1(C)O[C@@H]2C[C@H]3[C@@H]4C[C@H](F)C5=CC(=O)C=C[C@]5(C)[C@H]4[C@@H](O)C[C@]3(C)[C@]2(C(=O)CO)O1` the value was -10.5% [at 35.3 µM] (inactive); for `O=C1Cc2ccccc2N1c1c(Cl)cccc1Cl`, -0.502% (inactive). In the case of `NC(=O)c1ccncc1`, the “cytotoxicity increase” value was -11.4% (inactive). Regarding `C=CC(=O)OCC1CC2CC1C1CCC(COC(=O)C=C)C21` (stereo not given), the “cytotoxicity increase” value is 12.7% (inactive). Still for that read-out and setting: for `CC(=O)c1ccc([N+](=O)[O-])cc1` the value was -12.3% (inactive); for `c1csc(SSc2cccs2)c1`, 21% (inactive). On the same count and under the same terms, for `COc1ccccc1N1CCN(CC(O)COc2cccc3ccccc23)CC1` (stereo not given) the value was -1.74% [at 35.3 µM] (inactive); for `O=C(Nc1cccc2c(=O)cc(-c3nn[nH]n3)oc12)c1ccc(OCCCCc2ccccc2)cc1`, 36.5% [at 35.3 µM] (inactive). For `CCOC(=O)c1ccc(C#Cc2ccc3c(c2)C(C)(C)CCS3)nc1`, the “cytotoxicity increase” value is -0.0035% [at 35.3 µM] (inactive). On the same count and under the same terms, for `CC(C)Nc1cccnc1N1CCN(C(=O)c2cc3cc(NS(C)(=O)=O)ccc3[nH]2)CC1` the value was -8.87% [at 35.3 µM] (inactive). For `Cc1ccc(Cl)c(Nc2ccccc2C(=O)O)c1Cl`, the “cytotoxicity increase” value was -4.68% [at 35.3 µM] (inactive). For `CC/C=C1/OC(=O)c2ccccc21`, the “cytotoxicity increase” value was 9.45% (inactive). On to `CCOc1ccccc1O[C@H](c1ccccc1)[C@H]1CNCCO1`, for which the “cytotoxicity increase” value was 5% [at 35.3 µM] (inactive). As for `CC(=O)Nc1cc(S(=O)(=O)O)cc2cc(S(=O)(=O)O)c(N=Nc3ccccc3)c(O)c12`, the “cytotoxicity increase” value was -38.4% (inactive).

Take `CCCCCCCCCCC(=O)O`: the “cytotoxicity increase” value is -0.594% (inactive). Still for that read-out and setting: for `Cc1cc(C)c(N)cc1C` the value was -14.4% (inactive). Take `Cc1cc(O)c(C)c(C)c1O`: the “cytotoxicity increase” value is -7.79% [at 35.3 µM] (inactive). On the same count and under the same terms, for `O=C1NCCN1CCO` the value was -5.74% (inactive). The same measure, in the same setting: for `c1ccc(C[n+]2cccc3ccccc32)cc1` the value was 1.3% (inactive). On the same count and under the same terms, for `C=CCc1ccccc1OCC(O)CNC(C)C` (stereo not given) the value was 2.03% [at 35.3 µM] (inactive). As to `C1COC1`, the “cytotoxicity increase” value is -0.231% (inactive). Same read-out and setting: for `CC(C)C=O` the value was 1.29% (inactive).

For `c1ccc2c(c1)CCc1ccccc1N2`, the Potency result is “inactive”. Still for that read-out and setting: for `C[C@@H]1CN(CCCn2c3ccccc3c3ccccc32)C[C@H](C)N1` the value was 23.9 µM (active). With `O=[N+]([O-])c1ccc(Nc2ccc(Nc3ccccc3)c(S(=O)(=O)O)c2)c([N+](=O)[O-])c1`, the “cytotoxicity increase” value was -1.13% (inactive). As to `C[C@@H]1CC(=O)NN=C1c1ccc(NN=C(C#N)C#N)cc1`, the Potency entry was “inactive”.

`Cc1ccc(C(C)(C)O)cc1`: the “cytotoxicity increase” value is -5.62% (inactive). The same measure, in the same setting: for `CC(C)C[C@H](NC(=O)[C@H](CCc1ccccc1)NC(=O)CN1CCOCC1)C(=O)N[C@@H](Cc1ccccc1)C(=O)N[C@@H](CC(C)C)C(=O)[C@@]1(C)CO1` the value was 4.22% [at 35.3 µM] (inactive); for `CCC(OCCCOC)OC(C)=O` (stereo not given), -1.69% (inactive). On the same count and under the same terms, for `O=Cc1c2ccccc2c(Cl)c2ccccc12` the value was 0.481% [at 35.3 µM] (inactive). On the same count and under the same terms, for `Clc1cc(Cl)nc(Cl)n1` the value was 11.8% (inactive).
